Shown is part of a subset that was picked to be rich in hits.
Pin1 inhibitor: inhibitors of human Pin1. Q13526. Pin1 FP peptide displacement, HiFluor488, 10 min. Potency, µM (doses to about 115 µM), for inactives: at the top dose activity, negative = inhibition, most hits filed as inhibitors. 390,000 tested, 0.009% active. AID 504891; active = well fitted inhibition curve with a large enough effect in the polarisation, with a control signal flat, not every such curve was filed as active; inconclusive = small, poorly fitted or top-dose-only effect, or effect the other way, or a change in a side signal; inactive = no such curve, though single readings can be large or run the other way; the % refers to the polarisation; note: potency is the fitted concentration of half-maximal effect
Target sequence (Q13526 whole entry, looked up): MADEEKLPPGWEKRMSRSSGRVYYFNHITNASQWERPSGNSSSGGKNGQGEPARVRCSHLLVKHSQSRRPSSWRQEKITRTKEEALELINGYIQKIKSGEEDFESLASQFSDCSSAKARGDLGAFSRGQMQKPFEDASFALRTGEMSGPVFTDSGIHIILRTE
Tb PFK block: T. brucei PFK enzyme inhibition | 330,000 tested, 0.17% active | AID 485367 | Potency, µM (highest dose often 57.5 µM), without a hit: top-dose activity, negative = inhibition, most hits filed as inhibitors | T. brucei PFK, ADP-Glo luminescence;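 note: potency is the fitted concentration of half-maximal effect; 0% = uninhibited 1x PFK enzyme wells and -100% = no-enzyme wells; nearly all actives have a fitted effect of over 60% in size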
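In TEA buffer at pH 8.0 with 5 mM MgCl2, enzyme (1.25 nM) converted F6P (0.5 mM) and ATP (0.1 mM) for 45 min at room temperature. ADP product was read by luciferase luminescence.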
Tb PGK inh: blocks T. brucei phosphoglycerate kinase; PGK/GAPDH coupled, Kinase-Glo luminescence, 60 min; Potency, µM (titrated, usually from 57.5 µM), for inactives: at the highest dose activity change, negative = inhibition, most hits filed as inhibitors; P07378; AID 602233; 380,000 tested, 0.043% active; note: potency is the fitted concentration of half-maximal effect; nearly all actives have a fitted effect of over 60% in size
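Recombinant glycosomal PGK reaction used 1,3-bisphosphoglycerate generated in-well by GAPDH (100nM final) in 100mM TEA pH 7.6, 5mM MgCl2, 0.01% Tween-20. After 60 minutes at room temperature, ATP was read by Kinase-Glo Plus luminescence end-point.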
PI4K2A inh: blocks human PI4K2A kinase activity; Q9BTU6; purified PI4K2A, ADP-Glo luminescence, 1 h; stronger effect = lower value; activity change, negative = inhibition, % at 76.9 µM; 420,000 tested, 0.13% active; in the data active = activity change below about -50%; inconclusive = mostly about -30% to -49%;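 note: -100% = wells without enzyme as full effect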
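Compounds are screened against recombinant PI4K2A using PI as substrate and ATP, the latter dispensed at 300 microM. Reactions run one hour at ambient temperature before ADP-Glo detection; full inhibition defined by wells lacking enzyme.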
PI5P4Ka inh: inhibitors of human PI5P4K alpha | P48426 | PI5P4Kalpha enzyme, ADP-Glo luminescence, 60 min; stronger effect = lower value | max response, % | 330,000 tested, 1.2% active | AID 652105; active = max response of -50% or lower; inconclusive = between -30% and -50%; inactive = -30% or higher; note: value at the top dose of about 77 µM
Target sequence (P48426 whole entry, looked up): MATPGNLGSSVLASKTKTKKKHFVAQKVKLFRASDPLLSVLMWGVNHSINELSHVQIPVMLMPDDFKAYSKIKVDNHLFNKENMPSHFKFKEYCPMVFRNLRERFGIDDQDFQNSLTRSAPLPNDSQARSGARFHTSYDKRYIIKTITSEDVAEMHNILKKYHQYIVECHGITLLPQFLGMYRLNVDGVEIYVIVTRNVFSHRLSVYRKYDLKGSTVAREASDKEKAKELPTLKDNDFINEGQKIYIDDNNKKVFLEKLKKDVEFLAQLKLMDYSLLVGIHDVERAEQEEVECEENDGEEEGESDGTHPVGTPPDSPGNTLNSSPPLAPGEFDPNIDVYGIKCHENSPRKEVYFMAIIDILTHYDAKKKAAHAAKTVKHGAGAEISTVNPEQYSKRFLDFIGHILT
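Single end-point luminescence (ADP-Glo) quantified ADP from PI5P4Kalpha turnover; ATP 5 microM final, 1 h at RT, 0.1% CHAPS and 0.28 mM EGTA in HEPES pH 7.4.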
Numbers without * were called inactive; i = inactive; ? = inconclusive; · = not tested or not shown; ! = repeats disagree. Unless noted, calls come from the whole dose curve; as a rule, active = well fitted curve in the direction sought with a large enough effect; inconclusive = small, poorly fitted or top-dose-only effect, or another doubt; inactive = no such curve, though single readings can be large; an effect the other way counts as inactive or inconclusive. Unless noted, % is set by controls: 0 for no effect and ±100 for the full control effect.

SMILES	Pin1 inhibitor	Tb PFK block	Tb PGK inh	PI4K2A inh	PI5P4Ka inh
CCOc1cccc(CNc2ccc(O)cc2)c1OCc1ccc(Cl)cc1Cl	-13%	3%	-8%	-58*	-20
O=C(Nc1nnc(-c2ccc(Cl)cc2)o1)Nc1ccccc1Cl	-3%	-2%	-4%	0	-4
Cc1cc2nc3s/c(=C/c4ccc(-c5ccccc5C(=O)O)o4)c(=O)n3c2cc1C	?	4%	i	-7	-86*
O=C(N/N=C/c1ccc([N+](=O)[O-])o1)c1sc2ccccc2c1Cl	?	5%	-10%	-13	-62*
Oc1ccc(COc2ccccc2Cl)c2cccnc12	-2%	·	·	·	·
CCCCN(C(=O)CSc1nnc(Nc2ccc(C)c(C)c2)s1)c1c(N)n(Cc2ccccc2)c(=O)[nH]c1=O	30%	-4%	-5%	-3	-69*
Cc1ccc(-c2csc3ncnc(SCC(=O)O)c23)cc1	-1%	-5%	-4%	-4	-70*
COc1ccc(Br)cc1S(=O)(=O)N1CCN(S(=O)(=O)c2ccc3c(c2)OCCO3)CC1	14%	·	·	·	·
O=C1CSC(=S)N1/N=C/C=C/c1ccccc1	4%	10%	i	-12	-63*
O=C1NC(=S)SC1=Cc1ccccc1Br	-3%	·	-4%	-2	-72*
O=C(O)COc1ccc2c(c1)O/C(=C\c1cccs1)C2=O	-1%	2%	i	-1	-26
CC(=O)NC1=NC(=O)/C(=C/c2cn(C(C)=O)nc2-c2ccccc2)S1	69%	?	·	-5	-87*
O=C(O)c1ccc2c(c1)S(=O)(=O)c1cc(Cl)ccc1C2=O	-8%	12%	-6%	-3	-52*
COc1ccc(C2Nc3ccccc3C(=O)N2Cc2ccccc2C)cc1COc1ccc(NC(C)=O)cc1 (stereo not given)	8%	·	·	·	·
Oc1cccc(-c2c3nc(c(-c4cccc(O)c4)c4ccc([nH]4)c(-c4cccc(O)c4)c4nc(c(-c5cccc(O)c5)c5ccc2[nH]5)CC4)C=C3)c1	·	·	·	-23	·
COc1ccc(N2CC(O)=C(c3nc(-c4ccc(Br)cc4)cs3)C2=N)cc1	5%	2%	-5%	0	2
CCCN(CCC)Cc1c(C(=O)N/N=C/c2c[nH]c3ccccc23)nnn1-c1nonc1N	6%	0%	-6%	-4	-63*
O=C(O)/C=C/C(=O)Nc1ccc(C2(c3ccc(NC(=O)/C=C/C(=O)O)cc3)c3ccccc3-c3ccccc32)cc1	-16%	-6%	-9%	-3	-58*
COc1cccc(Cn2ncc3c4sc(C)cc4n(C)c3c2=O)c1	2%	·	·	·	·
CC(=O)OCC(=O)[C@@]12N=C(C)O[C@@H]1C[C@H]1[C@@H]3CCC4=CC(=O)C=C[C@]4(C)[C@H]3[C@@H](O)C[C@@]12C	·	·	·	4	·
CNC(=O)COC(=O)c1c2c(nc3ccccc13)CCC2	?	-1%	-3%	-6	?
CC1=NN2C(=N)/C(=C\c3cc(C)n(-c4cccc(C)c4)c3C)C(=O)N=C2S1	10%	4%	-4%	-4	-16
COc1cc(/C=C2\C(=N)N3N=C(S(C)(=O)=O)SC3=NC2=O)ccc1OCCOc1ccc(C)cc1	6%	1%	-6%	-4	?
CCOC(=O)C1Nc2ccc(C(=O)O)cc2C2C=CCC12 (stereo not given)	?	-27%	?	-22	-69*
Cc1ccc(Cl)cc1N1CCN(C(=O)c2cc3ccc4cccnc4c3[nH]2)CC1	9%	·	-3%	-76*	·
SMILES	Pin1 inhibitor	Tb PFK block	Tb PGK inh	PI4K2A inh	PI5P4Ka inh
Cn1c(=O)n(-c2cccc(Cl)c2)c(=O)c2sc3ccccc3c21	65%	·	-3%	-2	·
CCOC(=O)C1CCN(C(=O)CCS(=O)(=O)c2ccc3c(c2)CCN3C(=O)CC)CC1	-14%	0%	-3%	-3	5
Cc1cccc(C(=O)Nc2sc(C(=O)N3CCCC3)c(C)c2C#N)c1	5%	4%	-4%	-75*	0
CCCCOC(=O)n1c(=S)oc2cc(Cl)ccc21	-6%	0%	-1%	-15	-55*
COc1cc(N2C(=O)C=CC2=O)ccc1N1C(=O)C=CC1=O	?	·	-12%	-17	-68*
CC(C)(C)OC(=O)/C=C/[C@@H](CCCCl)Sc1ccc(C(C)(C)C)cc1	·	·	·	3	·
CN(C)c1ccc(-c2cc[nH]c(=O)c2N)cc1	-1%	·	·	·	·
CCOC(=O)Cc1csc(NC(=O)CSc2nc(-c3ccccc3)c(C#N)c(=O)[nH]2)n1	3%	0%	-1%	-9	-65*
C[C@@H]1C[C@H]2O[C@@H]2/C=C\C=C\C(=O)Cc2cc(O)cc(O)c2C(=O)O1	·	·	·	2	·
O=S(=O)(c1cccc2cccnc12)N1CCC(c2cn3ccccc3n2)CC1	·	·	·	-12	·
Cc1cccc(Nc2nc(N)nc(N)c2N=O)c1	-11%	·	-5%	-19	-51*
O=C1c2ccccc2S(=O)(=O)c2cc(N3CCN(C(=O)c4ccccc4)CC3)ccc21	?	·	7%	2	2
CCCCCCc1cc2cc(-c3nnc(-c4ccccc4OC)o3)c(=O)oc2cc1O	?	-7%	?	-3	-88*
CC(=O)Nc1ccc(C(=O)/C=C/c2ccco2)cc1	41%	-1%	-10%	-13	-27
O=c1[nH]c(NC2CCCCC2)c([N+](=O)[O-])c(=O)[nH]1	0%	2%	i	1	-76*
O=[N+]([O-])c1ccc2nc(-c3ccc(Cl)cc3)[nH]c2c1	-7%	-3%	-7%	-5	?
O=C(NCc1ccco1)c1cccc2c1C(=O)c1ccc(/C=C/c3ccccc3)cc1S2(=O)=O	?	15%	?	-18	-72*
O=C(O)c1ccc(C(=O)c2ccc3c(c2)C(=O)N(Cc2ccco2)C3=O)cc1	0%	-1%	2%	-3	-71*
O=C1c2cc(CO)cc(O)c2C(=O)c2c(O[C@@H]3OC(CO)[C@@H](O)[C@@H](O)[C@@H]3O)cccc21 (stereo not given in full)	11%	·	-4%	0	-11
CC(C)CC1=NN2C(=N)/C(=C\c3coc4ccccc4c3=O)C(=O)N=C2S1	?	11%	-5%	-21	-53*
CCOC(=O)[C@]12CCCC=C1N(Cc1ccc(OC)cc1)C(=O)[C@@H]2CC(=O)NCCc1ccccc1OC	·	·	·	1	·
Cc1sc2ncn(CC(=O)N3CCCC(C)C3)c(=O)c2c1S(=O)(=O)N1CCCCC1 (stereo not given)	3%	-2%	-2%	-3	3
COc1cc(NCCCCC(C)N)c2nccc(C)c2c1 (stereo not given)	·	·	6%	-9	-12
O=C(O)CSc1ncnc2sc3c(c12)CCCC3	0%	0%	4%	-8	-58*
CC1CCc2c(sc3ncnc(SCC(=O)Nc4ccc(C(=O)O)cc4)c23)C1 (stereo not given)	1%	1%	-8%	4	-67*
SMILES	Pin1 inhibitor	Tb PFK block	Tb PGK inh	PI4K2A inh	PI5P4Ka inh
NS(=O)(=O)c1ccc(N2CCCCS2(=O)=O)cc1	·	·	·	0	·
COc1ccccc1/C=C1\SC(=S)N(NS(=O)(=O)c2ccc(C)cc2)C1=O	?	28%	-5%	-11	?
O=C(COc1ccccc1/C=C\c1[nH]c(=O)[nH]c(=O)c1[N+](=O)[O-])Nc1ccccc1	4%	3%	4%	?	-69*
Cc1ccc(-c2csc(NC(=O)/C=C/c3ccco3)c2C(=O)O)cc1	?	-11%	-16%	-1	-71*
CO/N=C/NC(=O)c1ccc([N+](=O)[O-])c(CS(=O)(=O)c2ccc(Cl)cc2)c1	-1%	-4%	0%	-4	-50*
COc1cc(/C=C/c2[nH]c(=O)[nH]c(=O)c2[N+](=O)[O-])cc(OC)c1O	-2%	5%	-7%	-19	-88*

High-throughput results deposited in PubChem BioAssay by National Center for Advancing Translational Sciences (NCATS).
